Laboratory results: PubChem BioAssay (NCATS)
Records with an inconclusive call do not appear. Calls of active or inactive are those of the source. Unless noted, calls follow the shape of the dose curve; as a rule, active = well fitted curve in the direction sought with a large enough effect; inconclusive = small, poorly fitted or top-dose-only effect, or another doubt; inactive = no such curve, though single readings can be large; an effect the other way counts as inactive or inconclusive.

Assays:
[1] = target: Luciferin 4-monooxygenase (Photinus pyralis) (UniProt P08659); assay: Biochemical firefly luciferase enzyme assay for NPC (AID 624030); also: nearly all actives have a fitted effect of over 70% in size; also: potency is read from the fitted curve at half-maximal effect; conditions: purified P. pyralis luciferase, luminescence, 5 min; series mostly up to 58.6 µM
How it was run: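 Purified P. pyralis luciferase at 10 nM in 50 mM Tris Acetate (final), luminescence read within 5 minutes of enzyme addition to compounds. Activity normalised to PTC124 versus DMSO; concentration-response curves classed by r2, magnitude and activity.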

[2] = S16 Schwann cell viability assay (CellTiter-Glo assay) (AID 624031); conditions: S16 rat Schwann cells viability, 24 h; series mostly up to 57.5 µM; also: nearly all actives have a fitted effect of over 70% in size; also: potency is read from the fitted curve at half-maximal effect
How it was run: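 Counter-screen for cytotoxicity: parental S16 rat Schwann cells lacking the PMP22 reporters, treated 24 h with compound, viability from cellular ATP by CellTiter-Glo luminescence, normalized to DMSO (0%) and no-cell wells.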

[3] = S16 Schwann cell PMP22 intronic element firefly luciferase assay (AID 624032); conditions: S16 rat Schwann cells, PMP22 element FLuc, 24 h; series mostly up to 57.5 µM; also: nearly all actives have a fitted effect of over 30% in size; also: potency is read from the fitted curve at half-maximal effect
How it was run: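 Rat S16 Schwann cells stably carrying firefly luciferase driven by a PMP22 intronic element, in 10% FBS, treated 24 h at 37 C. ONE-Glo luminescence normalized to PTC124 control and DMSO (0%); curves classed by r2, magnitude and activity.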

[4] = S16 Schwann cell PMP22 intronic element beta-lactamase assay (AID 624044; calls by dose curve; also: nearly all actives have a fitted effect of over 15% in size); conditions: S16 rat Schwann cells, PMP22 element beta-lactamase FRET, 24 h; series mostly up to 38.3 µM
How it was run: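 Beta-lactamase reporter under a PMP22 intronic regulatory element in stable S16 rat Schwann cells; 24 h compound exposure. 460 nm blue signal normalized between DMSO (0%) and potassium clavulanate, with 535 nm FRET tracking viability; curves classed by r2 and response.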

[5] = target: Glutaminase kidney isoform, mitochondrial (Homo sapiens) (UniProt O94925); assay: qHTS for Inhibitors of Glutaminase (GLS): LOPAC Validation (AID 624146); conditions: glutaminase enzyme activity inhibition; series mostly up to 46.1 µM; also: nearly all actives have a fitted effect of over 60% in size; also: potency is read from the fitted curve at half-maximal effect
How it was run: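 hKGA; 45 mM KH2PO4 pH 8.2 + 0.02% Tween-20; cpd via pin tool; 1 mM Gln soln; GluOx/HRP/Amplex Red; RT 30 min; fluor. t0 & final.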

[6] = qHTS of Trypanosoma Brucei Inhibitors: LOPAC Validation (AID 624147); conditions: purified enzyme assay, luminescence, 45 min; series mostly up to 57.5 µM
How it was run: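 Activity of T. brucei pyruvate kinase was followed by Kinase-Glo Plus luminescence after the enzyme reacted 45 min at room temperature with 130 uM ADP (final) and substrate. Test compounds were added before ADP at multiple concentrations.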

[7] = target: Glucagon-like peptide 1 receptor (Homo sapiens) (UniProt P43220); assay: qHTS of GLP-1 Receptor Agonists: LOPAC Validation (AID 624148); conditions: GLP-1R agonist cell assay; series mostly up to 46.1 µM;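 also: higher luminescence signal means agonism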
How it was run: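 HEK293 cells stably co-expressing GLP-1R and a cAMP-responsive luciferase reporter, plated 12 hours before compound, then incubated 4-6 hr at 37 deg C. Luminescence read 12 min after detection reagent.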

[8] = qHTS of Nrf2 Activators: LOPAC Validation (AID 624149); conditions: Nrf2/ARE reporter cell assay; series mostly up to 46.1 µM
How it was run: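 Following overnight seeding in 5% FBS OPTI-MEM, AREc32_Fluc cells receive compounds for a 24 hr incubation at 37 deg C with 5% CO2. Steady-Glo is added, and after 30 min at RT luminescence is recorded.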

[9] = HTS Assay for Allosteric Antagonists of the Human D2 Dopamine Receptor: Hit Validation in HTRF (AID 624455); conditions: Cells stably expressing D1 dopamine receptor, inhibition mode; series mostly up to 46.1 µM; also: potency is read from the fitted curve at half-maximal effect;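 also: stable D1 dopamine receptor cell line scored for blocking the D1 response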
How it was run: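 Validation of hits used D1 receptor stably expressed in cells with HTRF detection of response inhibition; origin screen measured calcium flux following EC80 dopamine in a force-coupled, inducible Hek293 Trex D2 cell line.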

[10] = target: Voltage-gated inwardly rectifying potassium channel KCNH2 (Homo sapiens) (UniProt Q12809); assay: qHTS Assay for Small Molecule Inhibitors of the Human hERG Channel Activity (AID 588834); conditions: U2OS BacMam hERG, FluxOR thallium flux fluorescence; series mostly up to 46.1 µM;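 also: lower thallium flux fluorescence means stronger hERG block; nearly all actives have a fitted effect of over 50% in size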; also: potency is read from the fitted curve at half-maximal effect
How it was run: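 Thallium serves as surrogate for K+ influx through BacMam-delivered hERG in U2OS cells. Compounds are added for about 10 minutes after dye loading; stimulation buffer then starts flux, monitored kinetically on FDSS.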

Measured: Potency

Chain of Voltage-gated inwardly rectifying potassium channel KCNH2 (Homo sapiens) (Q12809 whole entry, looked up): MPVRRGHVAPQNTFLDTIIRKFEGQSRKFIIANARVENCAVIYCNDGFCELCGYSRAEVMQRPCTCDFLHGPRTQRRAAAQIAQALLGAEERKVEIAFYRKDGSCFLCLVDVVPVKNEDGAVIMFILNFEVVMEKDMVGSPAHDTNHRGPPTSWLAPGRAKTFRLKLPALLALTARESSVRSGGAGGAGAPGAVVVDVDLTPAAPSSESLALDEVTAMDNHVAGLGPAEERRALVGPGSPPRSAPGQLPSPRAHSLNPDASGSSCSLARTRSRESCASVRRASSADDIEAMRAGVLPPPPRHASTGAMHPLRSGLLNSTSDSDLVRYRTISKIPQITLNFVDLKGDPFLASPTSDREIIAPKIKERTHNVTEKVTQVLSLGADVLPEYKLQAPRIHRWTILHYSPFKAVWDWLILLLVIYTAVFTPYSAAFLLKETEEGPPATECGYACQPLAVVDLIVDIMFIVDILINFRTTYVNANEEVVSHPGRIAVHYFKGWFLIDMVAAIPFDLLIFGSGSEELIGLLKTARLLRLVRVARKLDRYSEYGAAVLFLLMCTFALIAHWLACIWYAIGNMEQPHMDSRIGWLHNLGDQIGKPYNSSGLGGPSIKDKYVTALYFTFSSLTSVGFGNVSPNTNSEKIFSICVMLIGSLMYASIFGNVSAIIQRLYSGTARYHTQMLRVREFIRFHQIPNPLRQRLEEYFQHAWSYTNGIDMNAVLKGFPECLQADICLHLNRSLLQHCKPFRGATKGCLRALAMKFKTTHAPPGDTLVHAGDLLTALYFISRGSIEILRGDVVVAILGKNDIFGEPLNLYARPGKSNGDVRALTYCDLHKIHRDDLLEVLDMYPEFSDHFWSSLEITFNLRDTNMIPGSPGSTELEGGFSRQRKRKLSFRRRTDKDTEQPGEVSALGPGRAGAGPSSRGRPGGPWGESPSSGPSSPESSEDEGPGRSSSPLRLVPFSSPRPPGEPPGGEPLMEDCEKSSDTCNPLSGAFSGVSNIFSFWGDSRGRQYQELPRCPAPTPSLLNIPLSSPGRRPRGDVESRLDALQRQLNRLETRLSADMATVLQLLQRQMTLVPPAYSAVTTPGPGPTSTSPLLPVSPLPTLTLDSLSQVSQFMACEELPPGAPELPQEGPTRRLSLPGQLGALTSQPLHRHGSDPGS
Chain of Glucagon-like peptide 1 receptor (Homo sapiens) (P43220 whole entry, looked up): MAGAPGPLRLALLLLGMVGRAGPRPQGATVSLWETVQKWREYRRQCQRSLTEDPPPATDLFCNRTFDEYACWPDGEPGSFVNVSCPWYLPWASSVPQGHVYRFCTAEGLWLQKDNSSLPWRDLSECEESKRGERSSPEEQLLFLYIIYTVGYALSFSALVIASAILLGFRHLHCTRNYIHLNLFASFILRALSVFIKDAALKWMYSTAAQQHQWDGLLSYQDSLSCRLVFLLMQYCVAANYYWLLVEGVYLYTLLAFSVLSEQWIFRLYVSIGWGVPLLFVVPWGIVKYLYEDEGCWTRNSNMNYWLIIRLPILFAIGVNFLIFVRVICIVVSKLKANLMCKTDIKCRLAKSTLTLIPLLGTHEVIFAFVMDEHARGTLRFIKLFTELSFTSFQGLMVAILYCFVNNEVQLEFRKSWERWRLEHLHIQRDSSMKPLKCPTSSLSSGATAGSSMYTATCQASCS
Chain of Glutaminase kidney isoform, mitochondrial (Homo sapiens) (O94925 whole entry, looked up, canonical isoform): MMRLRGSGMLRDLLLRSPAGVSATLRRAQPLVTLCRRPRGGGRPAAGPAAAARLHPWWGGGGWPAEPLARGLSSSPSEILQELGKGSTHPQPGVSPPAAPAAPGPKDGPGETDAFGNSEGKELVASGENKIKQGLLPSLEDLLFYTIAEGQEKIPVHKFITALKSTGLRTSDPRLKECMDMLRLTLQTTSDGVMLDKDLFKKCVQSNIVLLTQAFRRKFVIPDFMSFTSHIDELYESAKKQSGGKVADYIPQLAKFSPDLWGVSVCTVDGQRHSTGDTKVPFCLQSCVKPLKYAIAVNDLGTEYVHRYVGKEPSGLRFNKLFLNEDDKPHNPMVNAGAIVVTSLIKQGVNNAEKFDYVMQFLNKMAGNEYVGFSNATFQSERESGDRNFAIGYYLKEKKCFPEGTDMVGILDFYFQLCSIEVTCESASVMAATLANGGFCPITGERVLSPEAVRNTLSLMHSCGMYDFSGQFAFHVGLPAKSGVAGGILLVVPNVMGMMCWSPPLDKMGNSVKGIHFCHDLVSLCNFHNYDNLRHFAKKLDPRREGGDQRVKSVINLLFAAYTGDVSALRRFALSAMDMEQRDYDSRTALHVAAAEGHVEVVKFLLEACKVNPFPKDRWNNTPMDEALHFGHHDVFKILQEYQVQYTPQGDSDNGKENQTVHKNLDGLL
Chain of Luciferin 4-monooxygenase (Photinus pyralis) (P08659 whole entry, looked up): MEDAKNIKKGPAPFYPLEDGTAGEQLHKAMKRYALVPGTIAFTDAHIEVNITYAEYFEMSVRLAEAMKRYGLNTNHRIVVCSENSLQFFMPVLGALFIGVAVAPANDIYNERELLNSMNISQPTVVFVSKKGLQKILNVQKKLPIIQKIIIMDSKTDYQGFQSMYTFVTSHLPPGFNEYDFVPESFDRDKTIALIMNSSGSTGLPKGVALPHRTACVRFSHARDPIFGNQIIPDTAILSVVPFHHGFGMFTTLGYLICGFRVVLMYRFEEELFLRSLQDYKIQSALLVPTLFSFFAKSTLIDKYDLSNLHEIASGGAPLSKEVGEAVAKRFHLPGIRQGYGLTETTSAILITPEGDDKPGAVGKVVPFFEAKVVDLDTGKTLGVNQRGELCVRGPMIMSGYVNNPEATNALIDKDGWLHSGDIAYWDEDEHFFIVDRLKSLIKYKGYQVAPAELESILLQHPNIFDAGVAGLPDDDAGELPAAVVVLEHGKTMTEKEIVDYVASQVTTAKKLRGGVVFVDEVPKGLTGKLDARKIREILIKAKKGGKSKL

C[N+]1(C)C2CCC1CC(OC(=O)c1c[nH]c3ccccc13)C2 (configuration not stated)
inactive: [1] | [2] | [3] | [4] | [5] | [6] | [7] | [8] | [9]

COC(=O)N1CCN(C(=O)Cc2ccc(Cl)c(Cl)c2)C(CN2CCCC2)C1 (configuration not stated)
active: [10] 11200 nM
inactive: [5] | [7] | [8] | [9]

CC(N)[C@H](O)c1ccc(O)c(O)c1 (some centres not stated)
inactive: [10] | [5] | [8] | [9]

O=c1c2ccccc2[se]n1-c1ccccc1
active: [1] 8090 nM | [2] 12800 nM | [3] 28700 nM | [5] 2820 nM
inactive: [4] | [7] | [9]

CNC(=O)OCC[N+](C)(C)C
inactive: [1] | [2] | [3] | [4]

COc1ccc2[nH]cc(CCN)c2c1
inactive: [10] | [6] | [7] | [8]

CN1c2ccccc2C(NCCCCCCC(=O)O)c2ccc(Cl)cc2S1(=O)=O (configuration not stated)
inactive: [1] | [2] | [3] | [4]

CCCN(CCC)CCc1ccc(O)c(O)c1
inactive: [6] | [7] | [8]
active: [9] 92 nM

C=CCN1CC[C@]23c4c5ccc(O)c4O[C@@H]2/C(=N/N=C2\CC[C@@]4(O)C6Cc7ccc(O)c8c7[C@@]4(CCN6CC=C)[C@@H]2O8)CC[C@@]3(O)C1C5
active: [5] 2000 nM
inactive: [6] | [7] | [8] | [9]

C[N+]1(C)CCc2cc3c(cc2[C@H]1[C@@H]1OC(=O)c2c1ccc1c2OCO1)OCO3
inactive: [5] | [6] | [7] | [8] | [9]

c1ccc2c(N3CCNCC3)cccc2c1
inactive: [7] | [8] | [9]

NC(Cc1ccc(N(CCCl)CCCl)cc1)C(=O)O (configuration not stated)
inactive: [6] | [7] | [8] | [9]

CN1CCc2cc(O)cc3c2[C@H]1Cc1ccc(O)c(O)c1-3
inactive: [7] | [8]
active: [5] 2240 nM

CC(=O)OCC1=C(C(=O)O)N2C(=O)[C@@H](NC(=O)CCC[C@@H](N)C(=O)O)[C@H]2SC1
inactive: [5] | [7] | [8] | [9]

N=C(N)c1ccc(CS(=O)(=O)F)cc1
inactive: [5] | [6] | [7] | [8] | [9]

CCCN1CCc2cccc3c2[C@H]1Cc1ccc(O)c(O)c1-3
active: [5] 1410 nM
inactive: [7] | [8]

CCCN1CC[C@@H]2c3cc(O)ccc3CC[C@@H]21
inactive: [7] | [8]

N#CCCN
inactive: [5] | [6] | [7] | [8] | [9]

C[C@H](N)Cc1cccc(C(F)(F)F)c1
inactive: [5] | [7] | [8] | [9]

CN1CC[C@@]2(C)c3cc(OC(=O)Nc4ccccc4)ccc3N(C)[C@@H]12
active: [5] 1120 nM
inactive: [6] | [7] | [8] | [9]

CCS(=O)(=O)Nc1cccc(C(=C2CCCCC2)c2cnc[nH]2)c1
inactive: [5] | [6] | [7] | [8] | [9]

CCCN(CCC)C1Cc2cc(OC)c(OC)cc2C1
inactive: [5] | [7] | [8] | [9]

C[C@H](N)CN1CCc2ccc(Br)cc21
inactive: [6] | [7] | [8] | [9]

C=CCN1CCc2cccc3c2[C@H]1Cc1ccc(O)c(O)c1-3
active: [5] 891 nM | [9] 51.7 nM
inactive: [7] | [8]

O=[N+]([O-])/C=C/c1ccc2c(c1)OCO2
active: [5] 12600 nM
inactive: [7] | [8] | [9]

CCCCCCCCCCCCCC(=O)O[C@@H]1[C@@H](C)[C@@]2(O)[C@@H](C=C(CO)C[C@@]3(O)C(=O)C(C)=C[C@@H]23)C2C(C)(C)[C@@]21OC(C)=O (some centres not stated)
inactive: [6] | [7] | [8]

N[C@@H](Cn1ccc(=O)[nH]c1=O)C(=O)O
inactive: [5] | [6] | [7] | [8] | [9]

CCNC(=O)[C@H]1O[C@@H](n2cnc3c(N)ncnc32)[C@H](O)[C@@H]1O
inactive: [5] | [7] | [8] | [9]

C[C@@H]1O[C@H](C[N+](C)(C)C)CS1
inactive: [5] | [6] | [7] | [8] | [9]

CN1C2CCC1CC(OC(c1ccccc1)c1ccccc1N)C2 (configuration not stated)
inactive: [5] | [6] | [7] | [8] | [9]

CC(C)(O)[C@@H]1C2OC(=O)[C@@H]1[C@]1(O)C[C@H]3O[C@]34C(=O)O[C@H]2[C@]14C (tested in a mixture with another compound)
inactive: [5] | [6] | [7] | [8] | [9]
